The list is not random: actives were taken first. Their share in the collection is about 2.8%.
SIRT5 block: sirtuin-5 (human) deacylase inhibition; Purified SirT5, succinyl-peptide AMC, trypsin-coupled fluorescence; inhibition, % at 15 µM; actives 1.1% (n = 330,000); AID 652115; in the data active means inhibition above about 15%
PglD inh: blocks C. jejuni PglD acetyltransferase activity; purified PglD enzyme, DTNB colorimetric CoA detection; inhibition, % at 12.5 µM; actives 0.098% (n = 360,000); AID 602405; in the data active means inhibition above about 16%, passing the limit was not always enough
dFosB activator: mouse delta FosB homodimer activation | activation, % at 25 µM | purified delta FosB, TAMRA-CDK5 oligo fluorescence polarization; percent of positive-control signal above neutral wells | actives 0.99% (n = 340,000) | P13346;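 active means mean activation above about 17%, with every replicate also reaching it, limit read from the data, passing the limit was not always enough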
Target sequence (P13346 whole entry, looked up): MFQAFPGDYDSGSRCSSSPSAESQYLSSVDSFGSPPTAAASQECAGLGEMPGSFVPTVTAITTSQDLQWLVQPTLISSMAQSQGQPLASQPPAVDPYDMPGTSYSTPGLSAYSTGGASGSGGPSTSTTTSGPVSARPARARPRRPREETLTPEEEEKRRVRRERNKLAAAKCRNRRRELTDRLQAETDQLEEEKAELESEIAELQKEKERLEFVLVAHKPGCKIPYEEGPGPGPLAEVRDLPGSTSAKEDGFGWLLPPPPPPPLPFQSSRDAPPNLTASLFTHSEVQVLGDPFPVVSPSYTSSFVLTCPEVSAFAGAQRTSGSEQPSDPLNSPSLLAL
CDK5 inh: CDK5/p35 (human) kinase inhibition; Recombinant CDK5/p35, ADP-Glo luminescence, 60 min; inhibition, % at 10 µM; actives 0.01% (n = 330,000);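 active means highest replicate inhibition of at least 50% and at least 75% of replicates reaching 50%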;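 further: plate controls were DMSO neutral control for no effect and GW8510 at 10 µM for full effect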
PvdQ acylase: blocks Pseudomonas aeruginosa PvdQ acylase activity; purified PvdQ acylase, fluorescence plate reader; inhibition, % at 10 µM; actives 0.063% (n = 340,000); AID 488965; in the data active means inhibition above about 30%, passing the limit was not always enough;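 further: 0% = vehicle neutral wells and 100% = reference inhibitor wells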
FGF22 binding: shifts melting point of recombinant human FGF22. activity (Tm shift, normalised), % at 9.99 µM. actives 1.5% (n = 340,000). recombinant FGF22 thermal shift, SYPRO orange fluorescence; percent of sucrose octasulfate shift, DMSO zero. Q9HCT0;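 active means mean Tm shift, scaled 0 neutral to 100 positive control, at about 1.3% or above, every replicate too, limit read from the data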
Starred values were filed as active, the others as inactive; / = not tested or not shown.

SMILES	SIRT5 block	PglD inh	dFosB activator	CDK5 inh	PvdQ acylase	FGF22 binding
COCCNC(=O)/C(C#N)=C/c1ccc(C)o1	2.0	/	-1.5	-1.4	0.1	0.3
CN(C)CC(=O)N1[C@@H]2c3ccc(-c4ccccc4)c(=O)n3C[C@@H]2[C@@H](CO)[C@@H]1C(=O)NC1CCC1	-18.0	-2.7	/	/	/	0.1
CN(CCCn1ccc(NC(=O)OCc2ccccc2)nc1=O)Cc1ccco1	25.2*	-3.2	/	/	/	-0.2
Cc1ccc(C)c(N2CCN(C(=O)c3cccn4c(=O)c5sccc5nc34)CC2)c1	18.9*	/	-4.3	-2.3	-5.3	0.0
CCCNC(=O)N1CC2(CCN(C(=O)C3CCC3)CC2)c2c([nH]c3cc(OC)ccc23)[C@H]1CO	-1.8	/	/	/	/	0.5
c1cc2c3c(cccc3c1)NC(c1ccc3c(c1)OCO3)N2	3.5	2.5	36.3*	3.9	-12.2	-0.2
O=C(O)CC(NC(=O)C12CC3CC(CC(C3)C1)C2)c1ccc2c(c1)OCO2 (stereo not drawn)	-0.2	/	7.0	2.3	-16.6	43.1*
C[C@@H]1CN([C@H](C)CO)C(=O)c2cc(N(C)C)ccc2O[C@@H](C)CCCCO[C@@H]1CN(C)C(=O)c1ccccc1	-1.5	-1.1	/	/	/	-0.7
CC(C)NC(=O)Nc1ccc2c(c1)CC(=O)N([C@@H](C)CO)C[C@@H](C)[C@@H](CN(C)C(=O)NC1CCCCC1)O2	17.7*	10.7	/	/	/	/
O=C(c1cc2c(=O)n3ccccc3nc2s1)N1CCN(Cc2ccc3c(c2)OCO3)CC1	-17.8	/	-6.4	-0.4	-18.3	43.0*
CC=Cc1ccc2n(c1=O)C[C@H]1[C@H](CO)[C@@H](C(=O)NCCc3cn(C)cn3)[C@@H]2N1C(=O)C1CC1 (mixture of isomers)	-9.0	0.6	/	/	/	0.1
CC(C)CC#Cc1ccc2c(c1)O[C@H](CN(C)C(=O)Nc1ccccc1F)[C@@H](C)CN([C@H](C)CO)S2(=O)=O	6.6	-1.9	/	/	/	-0.3
COc1cc(/C=N/Nc2ncc(C(F)(F)F)cc2Cl)cc(OC)c1OC	-5.3	/	-2.8	0.7	5.1	43.4*
C[C@@H](NC(=O)C[C@H]1CC[C@H]2[C@@H](COC[C@@H](O)CN2Cc2ccc(C(F)(F)F)cc2)O1)c1ccccc1	16.7*	5.7	/	/	/	0.0
Cc1ccc(N(C(C)C(=O)NCc2ccncc2)S(C)(=O)=O)cc1C (stereo not drawn)	-4.5	-2.9	3.8	-0.4	-0.1	42.9*
C[C@H](CO)N1C[C@H](C)[C@@H](CN(C)Cc2ccc(-c3ccccc3)cc2)Oc2cc(C#CC(C)(C)O)ccc2S1(=O)=O	-3.1	1.3	/	/	/	-0.4
COc1ccc(CCNC(=O)COC(=O)CCC(=O)c2cccs2)cc1OC	/	5.8	-2.7	-1.0	-11.0	0.0
Cc1ccccc1S(=O)(=O)NCC[C@@H]1CC[C@H](NC(=O)C2CCCC2)[C@@H](CO)O1	3.9	2.7	/	/	/	-0.3
Fc1ccc2cnc(-c3ccccc3F)cc2c1	/	4.0	-3.2	-3.6	-11.6	0.0
O=C(COc1ccccc1)NCC(c1ccco1)N1CCN(c2ccccc2F)CC1 (stereo not drawn)	-4.3	-1.3	-6.1	0.8	-5.4	-0.1
Cn1c(=O)[nH]c(=O)c2cc(C(=O)c3cc(F)ccc3O)cnc21	0.4	/	-3.6	-0.6	-0.1	43.0*
CCOC(=O)c1ccccc1-n1c(C)cc(C2N=C(N)Nc3nc4ccccc4n32)c1C (stereo not drawn)	-2.8	7.0	45.3*	0.0	6.0	0.0
COc1ccc(S(=O)(=O)Nc2ccc3c(c2)CC(=O)N([C@@H](C)CO)C[C@@H](C)[C@@H](CN(C)Cc2ccc(C(F)(F)F)cc2)O3)cc1	5.3	-1.6	/	/	/	-1.0
CCOc1ccc(C(C)C)cc1S(=O)(=O)N1CCOCC1	-0.5	/	-2.8	-1.6	-13.2	43.3*
C=CC(=O)Nc1ccc(N(C)c2ccnc(Nc3ccc(N4CCN(C)CC4)cc3)n2)cc1	-5.0	4.1	50.1*	9.7	9.9	-0.2
C=CCNC(=O)/C(C#N)=C/c1ccccc1Cl	0.8	/	-0.4	3.7	-2.8	43.3*
Cc1cc(NC(=O)c2cc(F)c(F)cc2Cl)no1	-4.7	/	0.6	-0.1	91.6*	0.1
C[C@@H]1CN([C@@H](C)CO)C(=O)Cc2cc(NC(=O)Nc3cccc4ccccc34)ccc2O[C@H]1CN(C)Cc1ccc2c(c1)OCO2	1.3	-5.4	/	/	/	-0.2
Cc1cccc(NC(=O)CN2C(=O)N/C(=C/c3cc(C)n(-c4ccncc4)c3C)C2=O)c1	-3.6	-10.2	8.7	-0.9	-1.4	-0.1
